# The whole screen tested about 16,000 compounds, of which about 5,100 (32%) were called active. Another 25% or so got no clear call; they are omitted. The list shows a part of the results. Unmarked numbers belong to inactive results. Calls follow the shape of the dose curve; as a rule, active = well fitted curve in the direction sought with a large enough effect; inconclusive = small, poorly fitted or top-dose-only effect, or effect the other way; inactive = no such curve, though single readings can be large or run the other way.
# Target: Cytochrome P450 3A4 (Homo sapiens) (UniProt P08684)
# Sequence (P08684 whole entry, looked up): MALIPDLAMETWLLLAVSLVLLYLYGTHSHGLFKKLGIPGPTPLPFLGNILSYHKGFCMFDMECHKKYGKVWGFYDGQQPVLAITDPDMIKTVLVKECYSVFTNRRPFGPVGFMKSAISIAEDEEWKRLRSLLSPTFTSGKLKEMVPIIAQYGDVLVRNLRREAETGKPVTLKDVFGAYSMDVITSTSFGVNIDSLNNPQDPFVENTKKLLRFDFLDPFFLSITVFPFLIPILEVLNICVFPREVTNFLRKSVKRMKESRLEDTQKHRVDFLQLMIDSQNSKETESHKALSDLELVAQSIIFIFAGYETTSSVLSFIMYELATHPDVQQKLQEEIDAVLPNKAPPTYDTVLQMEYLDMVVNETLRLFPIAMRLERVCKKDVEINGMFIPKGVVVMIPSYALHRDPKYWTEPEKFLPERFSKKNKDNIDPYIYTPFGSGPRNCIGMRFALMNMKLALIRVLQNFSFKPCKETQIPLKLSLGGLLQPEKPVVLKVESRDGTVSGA
# Experiment: Cytochrome panel assay with activity outcomes
# Conditions: recombinant CYP, pro-luciferin dealkylation, luminescence, p450-cyp3a4; series mostly up to 57.1 µM; activity, negative = inhibition: at the top concentration
# % is scaled to controls: 0 for no effect and ±100 for the full control effect.
Compound,AC50,"activity, negative = inhibition"
CC(C)OC(=O)CSc1nc(-c2ccc(F)cc2)nc2ccc(F)cc12,–,-10.7%
COC(=O)c1[nH]c2cc(OC)ccc2c1NC(=O)c1ccc2c(c1)OCO2,7.94 µM (active),–
CCn1c(O)c(/C=C2\C=Nc3ccccc32)sc1=Nc1ccc(C)cc1,–,-3.41% [at 2.29 µM]
O=C(O)[C@H]1C[C@H](C(=O)O)N1,–,-4.9%
COc1ccc(CNc2ccnc(-c3ccccc3C(F)(F)F)n2)c(OC)c1,3.16 µM (active),–
O=C(NCC1COc2ccccc2O1)C1C2C=CC3(CN(Cc4cccs4)C(=O)C13)O2 (configuration not stated),–,-13.1% [at 2.29 µM]
O=C(O)/C=C\c1ccc(O)c(O)c1,–,-6.21% [at 25.6 µM]
S=c1[nH]c2cc(Cl)ccc2s1,–,-16.9% [at 2.29 µM]
CCc1nnc(NC(=O)CCC(=O)NCc2ccccc2OC)s1,–,-29.3%
CCCCn1c(SCC(=O)Nc2nccs2)nc2ccccc2c1=O,3.16 µM (active),–
COC(=O)[C@@]1(Cc2ccccc2)[C@H]2c3cc(C(=O)N4CCCC4)n(CC4CC4)c3C[C@H]2CN1C(=O)c1ccccc1,3.16 µM (active),–
N#Cc1c2n(c3c(=S)nc[nH]c13)CCCCC2,–,9.26% [at 2.29 µM]
CC1=C(C(N)=O)C(c2ccccn2)n2nc(SCc3ccccc3Cl)nc2N1 (configuration not stated),6.31 µM (active),–
COc1ccc(C2CC(=O)CC(=O)C2n2cncn2)cc1 (configuration not stated),2.24 µM (active),–
O=C(c1cc(O)c(O)c([N+](=O)[O-])c1)c1ccccc1F,20 µM (active),–
Cc1noc(C)c1-c1nc(NC2CCNCC2)c2ccccc2n1,–,-11.4%
CCOC(=O)C(NC(C)=O)C(OC(C)=O)c1cccc(N(CCO)CCO)c1 (configuration not stated),–,-20.2%
CCCc1cc2c(=O)c(-c3ccc4c(c3)OCCO4)coc2cc1OC(=O)c1ccco1,–,9.62% [at 2.29 µM]
COc1ccc(OC)c2[nH]c(=O)c(CCNS(=O)(=O)c3ccc(C)cc3)cc12,7.94 µM (active),–
Cc1ccccc1-c1cncnc1NCc1cccs1,0.501 µM (active),–
COc1ccccc1-c1cc(Nc2ccn[nH]2)ncn1,3.98 µM (active),–
Cc1cc(OCCNCCO)cc(C)c1Cl,–,-20%
N#Cc1cccc(-c2nc(NCc3cccnc3)c3ccccc3n2)c1,5.01 µM (active),–
O=C(N[C@@H](c1ccccc1)[C@@H]1C[C@H]1C(=O)O)OCc1ccccc1,–,-15.8%
CC(=O)Nc1c(I)c(C(=O)N[C@H]2[C@@H](O)[C@H](O)[C@H](CO)O[C@@H]2O)c(I)c(N(C)C(C)=O)c1I,–,-2.58% [at 25.6 µM]
CC1(C)S[C@@H]2[C@H](NC(=O)[C@@H](N)c3ccccc3)C(=O)N2[C@H]1C(=O)O[C@H]1OC(=O)c2ccccc21,1.58 µM (active),–

Compound,AC50,"activity, negative = inhibition"
C(=Nc1cnc2ccccc2c1)c1ccc2ccccc2n1,–,-12.4% [at 11.4 µM]
CCc1c2c(nc3ccc(OC)cc13)COC2,15.8 µM (active),–
CCOc1ccc(OCC)c(NC(=O)C2CCCN(S(=O)(=O)c3cccs3)C2)c1 (configuration not stated),5.62 µM (active),–
Nc1nnnn1/N=C\c1ccc(Cl)c([N+](=O)[O-])c1,–,-9.78%
c1cncc(CNCc2cccnc2)c1,–,-27.6% [at 11.4 µM]
Cc1ccc(S(=O)(=O)N2CCC(C(=O)NCc3cccnc3)CC2)cc1,3.16 µM (active),–
CC(=O)Nc1ccc(S(=O)(=O)NC2(C(F)(F)F)NC(=O)N(c3ccc(Cl)cc3)C2=O)cc1 (configuration not stated),–,3.14%
COc1cccc(Nc2ncc3nc(-c4cc(F)cc(F)c4)c(=O)n(CCC#N)c3n2)c1,10 µM (active),–
COC(=O)c1cc2c(ccn2-c2ccc(F)cc2)n1CC(C)C,–,12.9%
COc1ccc(-n2nc3cc(C)c(NC(=S)NC(=O)c4ccccc4C)cc3n2)cc1,–,-17.3% [at 11.4 µM]
N#CCCn1c(=O)c(-c2ccccc2)nc2cnc(Nc3ccccc3)nc21,–,-28.1%
CC(Oc1ccc(O)cc1)(P(=O)(O)O)P(=O)(O)O,–,-9.31%
O=CN1CCN(C[C@H](O)CN2CCCCC2)CC1,–,-4.95% [at 11.4 µM]
N#CC1=C(N)OC2=C(C(=O)CCC2)C12CCC1(CC2)OCCO1,–,-15.2%
CCC(C)Nc1nc(OCC(F)(F)F)nc(OCC(F)(F)F)n1 (configuration not stated),–,4.7% [at 11.4 µM]
O=C(Nc1cccc2nsnc12)c1ccc(-c2cccc(Cl)c2)o1,–,1.55% [at 2.29 µM]
O=C(O)c1ccccc1OP(=O)(O)O,–,-3.92% [at 25.6 µM]
O=C(CCC(=O)Nc1ccccc1)NNC(=O)c1cccs1,–,9.11% [at 2.29 µM]
O/N=C/c1cc(Cl)ccc1OCc1cccc2ccccc12,7.94 µM (active),–
COC(=O)C/C=C\[C@@H](C)[C@@H](/C=N\OC[C@@H]1O[C@H](c2ccccc2)C=C[C@@H]1Oc1ccc(OC)cc1)OC,3.16 µM (active),–
CC1(CCC#N)N=C(SCCC#N)N(c2ccccc2)C1=O (configuration not stated),–,4.2%
COc1ccc(-c2nc3cnc(N4CCOCC4)nc3n(CCC#N)c2=O)cc1,–,5.32%
COc1ccc2[nH]cc(CCNc3nc(-c4ccoc4)nc4ccccc34)c2c1,3.16 µM (active),–
Cc1ccc(S(=O)(=O)N[C@@H]2COC(=O)C/C=C\[C@H](C)COC(=O)N[C@@H](C)C(=O)C/C=C\[C@H]2C)cc1,3.16 µM (active),–
Cc1cc(=O)c2c(O)c(O)ccc2o1,–,-19.3%
NC1(C(=O)O)C[C@H](C(=O)O)[C@H](C(=O)O)C1 (some centres not stated),–,-6.99%

Compound,AC50,"activity, negative = inhibition"
O=C1CC(N2CCN(CCc3ccccn3)CC2)C(=O)N1c1ccc(Cl)cc1 (configuration not stated),inactive,–
COc1ccccc1-c1ccc2ncnc(NCc3cccnc3)c2c1,0.631 µM (active),–
CCn1cc(C(=O)O)c(=O)c2cc(F)c(N3CCNCC3)nc21,–,-15.4% [at 25.6 µM]
COc1ccccc1NC(=O)c1ccc(-n2cccn2)nc1,–,0.809%
CC(=C\C(=O)O)/C(=C/c1ccccc1)C(=O)O,–,-2.43%
CC(C)=NO[C@@H](C)c1cn([C@@H]2COC[C@@H]2O)nn1,–,-6.38% [at 11.4 µM]
COc1ccc(-c2nc3cnc(N4CCN(C)CC4)nc3n(C)c2=O)cc1,–,18.8%
COc1cc(/C=C(\C#N)c2nc3c(s2)CC(C)CC3)ccc1O (configuration not stated),25.1 µM (active),–
c1ccc2nc(C3=NCCN3)ccc2c1,–,7.89%
Cc1c(C#N)c(=O)oc2ccc3ccccc3c12,3.55 µM (active),–
Cc1ccc2nc(NC(=O)COC(=O)CSc3nc(C)cc(C)n3)sc2c1,–,21.9%
COC(=O)c1ccc(NC(=O)c2ccccc2NS(=O)(=O)c2ccccc2)cc1,7.94 µM (active),–
c1ccc2cc(C3=NCCN3)ncc2c1,–,-15.9%
O=C(CSc1ccccc1)Nc1ccc(NC(=O)c2ccco2)cc1,–,-25.4%
O=C(O)Cc1ccc(NC(=O)C2CCCCC2C(=O)O)cc1 (configuration not stated),–,-1.35%
Cc1ccc(NC(=O)/C(=C/c2cccc([N+](=O)[O-])c2)NC(=O)C2CCCCC2)c(C)c1,1 µM (active),–
CCCN(CCO)Cc1ccc(F)c(Br)c1,–,-0.689%
O=C(CNC(=O)c1ccco1)OCc1c(F)cccc1Cl,–,-10.2% [at 2.29 µM]
C=CCn1c(SCC)nc2sc3c(c2c1=O)CCc1ccccc1-3,–,-8.25% [at 2.29 µM]
COc1ccc(CCNC(=O)COc2ccc(S(=O)(=O)NC3CCCCC3)cc2Cl)cc1,7.08 µM (active),–
CCOc1ccc(-n2c(C)nc3cc(C(=O)NCc4ccco4)ccc32)cc1,–,-16.2%
O=C(Nc1nc2ccc(F)cc2s1)C1CCCO1 (configuration not stated),–,-18.2%
COC(=O)[C@H](C)[C@@H]1C[C@@]1(C)[C@@H](NC(=O)OCc1ccccc1)c1ccccc1,10 µM (active),–
COc1cc(/C=N/NC(=O)c2cccc([N+](=O)[O-])c2)ccc1OCc1ccc(C)cc1,1.41 µM (active),–
CC1CCN(c2ccccc2NC(=S)NC(=O)c2cccs2)CC1,15.8 µM (active),–
Cc1cc(C)c(C#N)c(SCc2cc3c(cc2Cl)OCO3)n1,3.98 µM (active),–

Compound,AC50,"activity, negative = inhibition"
COC(=O)c1nnn(Cc2ccccc2)c1N,–,-10.5%
CCCCCn1c(SCc2ccncc2)nc2cc(C(=O)NCc3ccco3)ccc2c1=O,0.794 µM (active),–
CC(=O)N1CCC2(CC1)CCN(c1ccc(-c3ccccc3)cc1)CC2,–,-3.64%
CN1C(=O)C[C@H](c2ccccc2)C1=O,–,-5.93% [at 25.6 µM]
O=C(NCC1CCC(C(=O)O)CC1)OCc1ccccc1 (configuration not stated),–,-20.2%
COc1cc(-c2nnc(SCC3(c4ccccc4)OCCO3)o2)cc(OC)c1OC,4.47 µM (active),–
COc1ccc(-n2c(=O)c(-c3cccs3)nc3cnc(Oc4ccccc4)nc32)cc1,–,-9.44%
COc1cccc(/C=N/NC(=O)c2cccc([N+](=O)[O-])c2)c1OS(=O)(=O)c1ccc(C)cc1,1.12 µM (active),–
COc1ccc(CCN2C(=NC(=O)CCC(=O)O)SC3CS(=O)(=O)CC32)cc1 (configuration not stated),–,8.98%
Cc1cc(OC(=O)c2ccc(Cl)cc2Cl)nc(C)n1,–,-8.46%
COc1cc2c(CCNC(C)=O)c[nH]c2cc1Cl,15.8 µM (active),–
CC(C)CC(=O)O/N=C1\C(=O)N(c2ccccc2)c2ccccc21,–,18.9% [at 2.29 µM]
COc1ccc(C(=O)N2CCC[C@@]3(CCN(CC(C)C)C3)C2)cc1,7.94 µM (active),–
CCC(=O)N[C@@H]1CCc2cccc(OC)c2C1,–,-19%
CC(C)=CCC/C(C)=C/CO/N=C1/C[C@@H](O)[C@@H](O)[C@@H]2[C@@H]3C(=O)N(Cc4ccccc4)C(=O)[C@H]3CC[C@@H]12,–,-7.78% [at 11.4 µM]
COc1ccc(NC(=O)c2ccc(C)cc2Cl)c([N+](=O)[O-])c1,20 µM (active),–
COc1ccc(C(=O)N/N=C2/SCC(=O)N2Cc2ccc3c(c2)OCO3)cc1OC,1.12 µM (active),–
Cc1cc(SCC(=O)c2ccccc2)nc(SCC(=O)c2ccccc2)n1,2.82 µM (active),–
COc1ccc(NC(=O)CSc2nc(-c3ccc(C)cc3)cc(C(F)(F)F)c2C#N)cc1,–,0.258% [at 2.29 µM]
O=C1c2ccccc2C(=O)N1CCCCN(C(=O)c1cccc([N+](=O)[O-])c1)c1ccc(Cl)cc1,11.2 µM (active),–
CCOc1ccccc1OCCOc1ccc(F)cc1,–,-15%
Cc1ccc(OCC(O)Cn2c3ccccc3c3ccccc32)cc1 (configuration not stated),17.8 µM (active),–
COc1ccc(C(=O)NNC(=O)Cc2ccc(-c3ccccc3)cc2)cc1OC,6.31 µM (active),–
O=C(CSc1ncnc2nc[nH]c12)c1ccccc1,–,-16.5% [at 11.4 µM]

# Reference: PubChem BioAssay AID1851 (National Center for Advancing Translational Sciences (NCATS), 2009)
